Data taken from PubChem BioAssay AID1159580 (chemical genetic matrix, 2015).
Among all 5,500 compounds or so, about 2,000 (36%) were called active. About 18% were inconclusive and are not listed. Rule as the data show it: active = normalized growth mostly below about 0.91 (no sharp cut-off); inconclusive = no clear call, values can overlap the other calls; inactive = mostly above about 0.92. This is one part of the list.

Experiment: chemical genetic growth profiling, strain panel (AID 1159580);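 also: tested at 20 µM; growth read once vehicle control cultures reached saturation at 30 °C; 1 = growth at the plate median or of vehicle wells; lower values mean less growth of the strain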
Settings: growth OD

Measured: normalized growth

N#Cc1c(Cl)c(Cl)c(Cl)c(C#N)c1Cl
active: S. cerevisiae deletion strains, locus YKL160W, strain elf1, stronger effect = lower value 0.0734 | S. cerevisiae deletion strains, locus YKR026C, strain gcn3, stronger effect = lower value 0.0728 | S. cerevisiae deletion strains, locus YKR091W, strain srl3, stronger effect = lower value 0.0738 | S. cerevisiae deletion strains, locus YLL001W, strain dnm1, stronger effect = lower value 0.0739 | S. cerevisiae deletion strains, locus YLL026W, stronger effect = lower value 0.068 | S. cerevisiae deletion strains, locus YLL041C, strain sdh2, stronger effect = lower value 0.0683 | S. cerevisiae deletion strains, locus YLR027C, strain aat2, stronger effect = lower value 0.072 | S. cerevisiae deletion strains, locus YLR113W, strain HOG1, stronger effect = lower value 0.153 | S. cerevisiae deletion strains, locus YLR221C, strain rsa3, stronger effect = lower value 0.0754 | S. cerevisiae deletion strains, locus YLR258W, strain gsy2, stronger effect = lower value 0.0732 | S. cerevisiae deletion strains, locus YLR262C, strain YPT6 (second series), stronger effect = lower value 0.0948 | S. cerevisiae deletion strains, locus YLR320W, strain mms22, stronger effect = lower value 0.0991 | S. cerevisiae deletion strains, locus YLR342W, strain FKS1, stronger effect = lower value 0.0799 | S. cerevisiae deletion strains, locus YLR357W, strain rsc2, stronger effect = lower value 0.146 | S. cerevisiae deletion strains, locus YLR370C, strain arc18, stronger effect = lower value 0.0758 | S. cerevisiae deletion strains, locus YLR384C, strain iki3, stronger effect = lower value 0.0759 | S. cerevisiae deletion strains, locus YML120C, strain ndi1, stronger effect = lower value 0.0696 | S. cerevisiae deletion strains, locus YMR058W, strain fet3, stronger effect = lower value 0.074 | S. cerevisiae deletion strains, locus YMR125W, strain sto1, stronger effect = lower value 0.0959 | S. cerevisiae deletion strains, locus YMR129W, stronger effect = lower value 0.0707 | S. cerevisiae deletion strains, locus YMR205C, strain PFK2, stronger effect = lower value 0.111 | S. cerevisiae deletion strains, locus YMR231W, strain pep5, stronger effect = lower value 0.0788 | S. cerevisiae deletion strains, locus YNL071W, strain lat1, stronger effect = lower value 0.0711 | S. cerevisiae deletion strains, locus YNL183C, strain NPR1, stronger effect = lower value -0.00756 | S. cerevisiae deletion strains, locus YNL209W, strain ssb2, stronger effect = lower value 0.0719 | S. cerevisiae deletion strains, locus YNL248C, strain rpa49, stronger effect = lower value 0.0922 | S. cerevisiae deletion strains, locus YNL322C, strain KRE1 (second series), stronger effect = lower value 0.0768 | S. cerevisiae deletion strains, locus YNR049C, strain mso1, stronger effect = lower value 0.0681 | S. cerevisiae deletion strains, locus YOR001W, strain rrp6, stronger effect = lower value 0.0917 | S. cerevisiae deletion strains, locus YOR070C, strain gyp1, stronger effect = lower value 0.0717 | S. cerevisiae deletion strains, locus YOR080W, strain dia2, stronger effect = lower value 0.0799 | S. cerevisiae deletion strains, locus YOR083W, strain WHI5, stronger effect = lower value 0.0798 | S. cerevisiae deletion strains, locus YOR106W, strain vam3, stronger effect = lower value 0.0853 | S. cerevisiae deletion strains, locus YOR231W, strain MKK1, stronger effect = lower value 0.13 | S. cerevisiae deletion strains, locus YOR265W, strain rbl2, stronger effect = lower value 0.0688 | S. cerevisiae deletion strains, locus YOR270C, strain vph1, stronger effect = lower value 0.122 | S. cerevisiae deletion strains, locus YOR290C, strain snf2, stronger effect = lower value 0.0764 | S. cerevisiae deletion strains, locus YPL051W, strain arl3, stronger effect = lower value 0.0808 | S. cerevisiae deletion strains, locus YPL078C, strain atp4, stronger effect = lower value 0.081 | S. cerevisiae deletion strains, locus YPL106C, strain sse1, stronger effect = lower value 0.126 | S. cerevisiae deletion strains, locus YPL240C, strain hsp82, stronger effect = lower value 0.0722 | S. cerevisiae deletion strains, locus YPL256C, strain CLN2, stronger effect = lower value 0.186
inactive: S. cerevisiae deletion strains, locus YJR075W, strain HOC1, stronger effect = lower value 0.999 | S. cerevisiae deletion strains, locus YKL009W, strain mrt4, stronger effect = lower value 0.976 | S. cerevisiae deletion strains, locus YKL068W, stronger effect = lower value 0.989 | S. cerevisiae deletion strains, locus YKL085W, strain MDH1 (second series), stronger effect = lower value 0.989 | S. cerevisiae deletion strains, locus YKL085W, strain MDH1, stronger effect = lower value 0.989 | S. cerevisiae deletion strains, locus YKL190W, strain CNB1, stronger effect = lower value 1.01 | S. cerevisiae deletion strains, locus YKR001C, strain vps1, stronger effect = lower value 0.983 | S. cerevisiae deletion strains, locus YLR039C, strain RIC1, stronger effect = lower value 1 | S. cerevisiae deletion strains, locus YLR058C, strain SHM2, stronger effect = lower value 0.994 | S. cerevisiae deletion strains, locus YLR102C, strain apc9, stronger effect = lower value 0.981 | S. cerevisiae deletion strains, locus YLR262C, strain YPT6, stronger effect = lower value 1.02 | S. cerevisiae deletion strains, locus YLR268W, strain sec22, stronger effect = lower value 0.998 | S. cerevisiae deletion strains, locus YLR330W, strain CHS5, stronger effect = lower value 0.996 | S. cerevisiae deletion strains, locus YLR342W, strain FKS1 (second series), stronger effect = lower value 0.993 | S. cerevisiae deletion strains, locus YLR371W, strain rom2, stronger effect = lower value 0.975 | S. cerevisiae deletion strains, locus YLR418C, strain cdc73, stronger effect = lower value 0.995 | S. cerevisiae deletion strains, locus YML016C, strain PPZ1, stronger effect = lower value 0.998 | S. cerevisiae deletion strains, locus YML032C, strain rad52, stronger effect = lower value 0.968 | S. cerevisiae deletion strains, locus YML124C, strain tub3, stronger effect = lower value 0.984 | S. cerevisiae deletion strains, locus YMR078C, strain ctf18, stronger effect = lower value 0.969 | S. cerevisiae deletion strains, locus YMR223W, strain ubp8, stronger effect = lower value 0.975 | S. cerevisiae deletion strains, locus YMR263W, strain SAP30, stronger effect = lower value 1 | S. cerevisiae deletion strains, locus YMR307W, strain GAS1, stronger effect = lower value 0.902 | S. cerevisiae deletion strains, locus YNL067W, strain RPL9B, stronger effect = lower value 1 | S. cerevisiae deletion strains, locus YNL128W, strain TEP1, stronger effect = lower value 0.997 | S. cerevisiae deletion strains, locus YNL153C, strain GIM3, stronger effect = lower value 1.01 | S. cerevisiae deletion strains, locus YNL233W, strain BNI4, stronger effect = lower value 1 | S. cerevisiae deletion strains, locus YNL250W, strain rad50, stronger effect = lower value 0.98 | S. cerevisiae deletion strains, locus YNL271C, strain bni1, stronger effect = lower value 0.974 | S. cerevisiae deletion strains, locus YNL298W, strain CLA4, stronger effect = lower value 0.971 | S. cerevisiae deletion strains, locus YNL307C, strain MCK1, stronger effect = lower value 0.981 | S. cerevisiae deletion strains, locus YNL322C, strain KRE1, stronger effect = lower value 0.997 | S. cerevisiae deletion strains, locus YNR052C, strain pop2, stronger effect = lower value 0.978 | S. cerevisiae deletion strains, locus YOL006C, strain TOP1, stronger effect = lower value 1.01 | S. cerevisiae deletion strains, locus YOL012C, strain htz1 1.56 | S. cerevisiae deletion strains, locus YOL147C, strain pex11, stronger effect = lower value 0.989 | S. cerevisiae deletion strains, locus YOR061W, strain CKA2, stronger effect = lower value 1.01 | S. cerevisiae deletion strains, locus YOR069W, strain VPS5, stronger effect = lower value 0.999 | S. cerevisiae deletion strains, locus YOR136W, strain idh2, stronger effect = lower value 0.977 | S. cerevisiae deletion strains, locus YOR144C, strain elg1, stronger effect = lower value 0.981 | S. cerevisiae deletion strains, locus YOR184W, strain ser1, stronger effect = lower value 0.965 | S. cerevisiae deletion strains, locus YOR316C, strain cot1, stronger effect = lower value 0.984 | S. cerevisiae deletion strains, locus YPL055C, strain LGE1, stronger effect = lower value 1.01 | S. cerevisiae deletion strains, locus YPL241C, strain CIN2, stronger effect = lower value 1 | S. cerevisiae deletion strains, locus YPR119W, strain clb2, stronger effect = lower value 0.985 | S. cerevisiae deletion strains, locus YPR141C, strain kar3, stronger effect = lower value 0.978 | S. cerevisiae deletion strains, locus YPR163C, strain tif3, stronger effect = lower value 0.98 | S. cerevisiae deletion strains, locus YPR167C, strain met16, stronger effect = lower value 0.989 | S. cerevisiae deletion strains, strain wtn01, stronger effect = lower value 0.99 | S. cerevisiae strains, strain wild type, stronger effect = lower value 0.997
